PubChem BioAssay (Tox21)
Results filed as inconclusive are left out. Values without a mark were called inactive. Activity calls are given as the source filed them. Calls come from the whole dose curve; as a rule, active = well fitted inhibition curve with a large enough effect in the signal ratio in the repeat runs, with a control signal flat; inconclusive = weak or mixed curves, or effect the other way; inactive = flat fitted curve, though single readings scatter; the % refers to the signal ratio.

These compounds were tested against D(2) dopamine receptor (Homo sapiens) (UniProt P14416) (assay: Dopamine D2 receptor (DRD2) small molecule antagonists, cell-based qHTS assay (AID 1963595)). Details: HEK293-DRD2 cAMP HTRF antagonist mode; series mostly up to 92.4 µM; activity change, negative = inhibition: at the top concentration.
Chain of D(2) dopamine receptor (Homo sapiens) (P14416 whole entry, looked up): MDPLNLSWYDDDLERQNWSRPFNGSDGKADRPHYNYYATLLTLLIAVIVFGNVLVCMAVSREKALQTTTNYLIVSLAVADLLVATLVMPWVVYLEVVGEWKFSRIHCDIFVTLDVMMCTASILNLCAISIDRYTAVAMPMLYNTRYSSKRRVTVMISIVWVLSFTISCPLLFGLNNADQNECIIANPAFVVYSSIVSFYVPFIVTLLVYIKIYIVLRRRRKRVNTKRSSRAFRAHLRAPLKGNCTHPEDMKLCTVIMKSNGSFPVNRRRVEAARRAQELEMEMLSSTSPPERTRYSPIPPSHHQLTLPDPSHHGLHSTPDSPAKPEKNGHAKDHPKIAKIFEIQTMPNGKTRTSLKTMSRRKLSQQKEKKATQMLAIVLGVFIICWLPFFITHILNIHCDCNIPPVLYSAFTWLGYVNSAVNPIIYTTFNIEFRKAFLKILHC
Outline: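 Antagonist mode in DRD2-HEK293 cells: after compound addition with 0.1 mM Ro20-1724, cells received quinpirole (12 nM) and NKH477 (200 nM) for 30 min at room temperature; HTRF cAMP read after 1 h detection.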
% is set by controls: 0 for no effect and ±100 for the full control effect; potency is the fitted concentration of half-maximal effect.

Row | Compound | activity change, negative = inhibition | Potency
1 | CCCCc1nc2cccnc2n1Cc1ccc(-c2ccccc2-c2nnn[nH]2)cc1 | 4.42% | 
2 | O=C(O)Cc1csc(-c2ccc(Cl)cc2)n1 | 14.7% [at 42.5 µM] | 
3 | CCOC(=O)Nc1ccc(NCc2ccc(F)cc2)nc1N | -2.31% [at 42.5 µM] | 
4 | CC(Cl)C(Cl)Cl (configuration not stated) | -7.07% | 
5 | O=C(O)C[C@H](O)C[C@H](O)/C=C/c1c(C2CC2)nc2ccccc2c1-c1ccc(F)cc1 | 4% [at 18.9 µM] | 
6 | CC(=O)Nc1cccc(C)c1 | 1.78% | 
7 | CCCCCCc1ccc(N)cc1 | 10.7% | 
8 | O=C=Nc1cccc(C(F)(F)F)c1 | 6.41% | 
9 | CCCCC(CC)CN1C(=O)C2C3C=CC(C3)C2C1=O (configuration not stated) | -13.2% | 
10 | NCCS | -0.202% [at 42.5 µM] | 
11 | CN1CCN(C2Cc3ccccc3Sc3ccc(Cl)cc32)CC1 (configuration not stated) |  | 0.133 µM (active)
12 | CCOC(=O)C1=NN(c2ccc(Cl)cc2Cl)C(C)(C(=O)OCC)C1 (configuration not stated) | 4.69% | 
